Results reported in article PMC7862700, “An all-to-all approach to the identification of sequence-specific readers for epigenetic DNA modifications on cytosine”.

Experiments:
Assay in all cases: DAPPL (digital affinity profiling via proximity ligation, sequencing); 10 mM Tris-HCl pH 7.5, 50 mM NaCl, 1 mM DTT, 4% glycerol, room temperature, 30 min; GST-TFs on glutathione beads, 16-mer random dsDNA library, 0.1% formaldehyde crosslink after washing; high values mean tight binding
Conditions in all cases: protein: recombinant; tags: N-terminal GST; dsDNA, one strand shown
ERF = biological target: T1, ERF (Homo sapiens, UniProt P50548 1-548)
T1 sequence: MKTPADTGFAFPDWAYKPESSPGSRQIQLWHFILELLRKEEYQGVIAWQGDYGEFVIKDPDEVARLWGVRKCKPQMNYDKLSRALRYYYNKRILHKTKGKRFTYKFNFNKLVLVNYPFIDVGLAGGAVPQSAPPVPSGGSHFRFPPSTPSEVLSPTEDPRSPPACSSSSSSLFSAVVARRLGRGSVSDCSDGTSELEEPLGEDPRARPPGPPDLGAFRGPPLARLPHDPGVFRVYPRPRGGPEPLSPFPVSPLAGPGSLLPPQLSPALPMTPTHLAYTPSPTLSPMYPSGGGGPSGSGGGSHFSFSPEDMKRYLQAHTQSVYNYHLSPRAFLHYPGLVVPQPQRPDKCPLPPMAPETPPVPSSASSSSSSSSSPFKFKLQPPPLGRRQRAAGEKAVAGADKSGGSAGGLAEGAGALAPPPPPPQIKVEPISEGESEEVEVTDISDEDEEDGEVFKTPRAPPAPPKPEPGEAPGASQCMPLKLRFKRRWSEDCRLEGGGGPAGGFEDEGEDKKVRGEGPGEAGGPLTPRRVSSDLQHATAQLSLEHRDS
How it was run: (§1)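 GST fusions of human transcription factors were expressed in yeast and captured with glutathione beads. Once given DNA barcodes and pooled alongside a tag-only sample, they were incubated for 30 min at room temperature with 200 nmole of a random double-stranded 16-mer DNA library in Tris/NaCl/DTT/glycerol buffer, then washed, crosslinked (0.1% formaldehyde), proximity-ligated, PCR-amplified and sequenced on an Illumina NextSeq500. The binding signal of each hexamer is its read frequency for a factor divided by its frequency for the tag-only sample.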

ETV3L = biological target: T2, ETV3L (Homo sapiens, UniProt Q6ZN32 1-361)
T2 sequence: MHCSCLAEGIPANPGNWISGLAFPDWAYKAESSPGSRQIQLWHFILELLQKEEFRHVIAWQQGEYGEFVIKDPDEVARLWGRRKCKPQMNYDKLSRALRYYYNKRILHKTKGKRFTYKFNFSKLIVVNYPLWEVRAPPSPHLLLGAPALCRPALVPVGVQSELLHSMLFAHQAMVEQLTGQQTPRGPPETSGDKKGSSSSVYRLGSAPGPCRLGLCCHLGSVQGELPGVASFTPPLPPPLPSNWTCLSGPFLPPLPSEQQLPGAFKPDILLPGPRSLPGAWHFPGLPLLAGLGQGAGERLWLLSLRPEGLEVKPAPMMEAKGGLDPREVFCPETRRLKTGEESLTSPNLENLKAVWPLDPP
How it was run: as §1

ETV7 = biological target: T3, ETV7 (Homo sapiens, UniProt Q9Y603 1-341)
T3 sequence: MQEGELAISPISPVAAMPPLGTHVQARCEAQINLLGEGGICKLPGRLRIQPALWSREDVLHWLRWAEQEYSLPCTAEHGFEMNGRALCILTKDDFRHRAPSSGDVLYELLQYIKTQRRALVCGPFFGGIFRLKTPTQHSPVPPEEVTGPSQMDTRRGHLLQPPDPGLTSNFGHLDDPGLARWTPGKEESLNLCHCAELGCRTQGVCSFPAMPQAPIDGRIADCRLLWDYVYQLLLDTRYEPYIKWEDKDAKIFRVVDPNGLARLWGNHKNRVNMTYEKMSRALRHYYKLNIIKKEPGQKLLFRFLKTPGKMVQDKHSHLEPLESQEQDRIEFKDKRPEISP
How it was run: as §1

ELF5 = biological target: T4, ELF5 (Homo sapiens, UniProt Q9UKW6-2 1-255)
T4 sequence: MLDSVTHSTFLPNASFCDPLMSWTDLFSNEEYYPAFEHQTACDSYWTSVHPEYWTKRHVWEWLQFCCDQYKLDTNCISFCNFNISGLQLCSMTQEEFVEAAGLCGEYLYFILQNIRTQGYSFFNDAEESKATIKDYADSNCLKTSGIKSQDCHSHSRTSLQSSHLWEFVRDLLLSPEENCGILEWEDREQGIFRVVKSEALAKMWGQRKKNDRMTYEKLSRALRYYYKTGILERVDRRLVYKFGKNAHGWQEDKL
How it was run: as §1

ETV3 = biological target: T5, ETV3 (Homo sapiens, UniProt P41162-2 1-143)
T5 sequence: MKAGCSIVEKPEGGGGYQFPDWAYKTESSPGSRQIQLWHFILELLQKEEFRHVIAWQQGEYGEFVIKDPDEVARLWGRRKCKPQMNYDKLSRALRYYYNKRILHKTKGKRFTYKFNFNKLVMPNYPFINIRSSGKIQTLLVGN
How it was run: as §1

ETV6 = ETV6 (Homo sapiens, UniProt P41212 1-452)
Sequence of ETV6 (P41212 whole entry): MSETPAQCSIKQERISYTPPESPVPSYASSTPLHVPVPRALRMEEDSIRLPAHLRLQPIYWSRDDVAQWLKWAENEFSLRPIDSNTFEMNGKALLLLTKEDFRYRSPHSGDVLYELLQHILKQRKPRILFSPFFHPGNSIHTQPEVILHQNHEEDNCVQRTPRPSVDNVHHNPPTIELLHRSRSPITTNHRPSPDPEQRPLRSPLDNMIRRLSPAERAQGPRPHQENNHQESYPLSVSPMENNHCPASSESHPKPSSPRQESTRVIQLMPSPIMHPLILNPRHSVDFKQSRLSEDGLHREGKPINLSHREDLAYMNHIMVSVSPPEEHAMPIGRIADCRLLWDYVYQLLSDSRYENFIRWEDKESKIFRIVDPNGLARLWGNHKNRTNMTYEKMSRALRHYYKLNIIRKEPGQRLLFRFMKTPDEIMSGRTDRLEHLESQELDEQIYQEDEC
How it was run: as §1

ETS2 = biological target: T6, ETS2 (Homo sapiens, UniProt P15036 1-469)
T6 sequence: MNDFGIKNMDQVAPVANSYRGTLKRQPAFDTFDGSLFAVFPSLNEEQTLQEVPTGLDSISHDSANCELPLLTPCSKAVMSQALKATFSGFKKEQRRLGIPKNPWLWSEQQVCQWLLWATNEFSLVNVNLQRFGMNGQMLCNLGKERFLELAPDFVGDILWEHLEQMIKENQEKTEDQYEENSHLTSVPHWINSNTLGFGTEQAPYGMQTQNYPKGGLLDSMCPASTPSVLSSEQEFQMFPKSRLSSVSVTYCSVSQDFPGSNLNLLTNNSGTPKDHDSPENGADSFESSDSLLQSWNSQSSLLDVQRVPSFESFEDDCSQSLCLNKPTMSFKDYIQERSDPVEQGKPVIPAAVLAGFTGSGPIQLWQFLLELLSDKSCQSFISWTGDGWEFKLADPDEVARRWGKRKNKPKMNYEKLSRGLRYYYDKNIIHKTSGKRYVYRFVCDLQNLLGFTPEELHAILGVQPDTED
How it was run: as §1

SPDEF = biological target: T7, SPDEF (Homo sapiens, UniProt O95238 1-335)
T7 sequence: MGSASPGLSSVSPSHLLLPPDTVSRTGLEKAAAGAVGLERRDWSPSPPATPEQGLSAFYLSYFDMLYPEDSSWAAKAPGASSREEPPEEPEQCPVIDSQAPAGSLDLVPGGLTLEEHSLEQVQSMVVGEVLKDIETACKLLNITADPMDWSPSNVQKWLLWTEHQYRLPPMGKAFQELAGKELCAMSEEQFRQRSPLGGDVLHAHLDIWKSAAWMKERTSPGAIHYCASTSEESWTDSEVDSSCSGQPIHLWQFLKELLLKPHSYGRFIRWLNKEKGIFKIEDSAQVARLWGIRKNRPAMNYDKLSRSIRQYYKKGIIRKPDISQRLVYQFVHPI
How it was run: as §1

Sequence | binding signal (ERF) | binding signal (ETV3L) | binding signal (ETV7) | binding signal (ELF5) | binding signal (ETV3) | binding signal (ETV6) | binding signal (ETS2) | binding signal (SPDEF)
CGATGA | 1.14 fold enrichment (6-mer frequency, TF over GST control) | 1.12 fold enrichment (6-mer frequency, TF over GST control) | 1.13 fold enrichment (6-mer frequency, TF over GST control) | 1.01 fold enrichment (6-mer frequency, TF over GST control) | – | – | – | –
GCCGAT | 1.13 fold enrichment (6-mer frequency, TF over GST control) | 1.07 fold enrichment (6-mer frequency, TF over GST control) | 1.12 fold enrichment (6-mer frequency, TF over GST control) | – | 1.18 fold enrichment (6-mer frequency, TF over GST control) | 1.2 fold enrichment (6-mer frequency, TF over GST control) | – | –
AGATAA | 1.02 fold enrichment (6-mer frequency, TF over GST control) | 1.09 fold enrichment (6-mer frequency, TF over GST control) | – | – | – | 1.06 fold enrichment (6-mer frequency, TF over GST control) | 1.04 fold enrichment (6-mer frequency, TF over GST control) | –
CGAACT | 1.16 fold enrichment (6-mer frequency, TF over GST control) | 1.12 fold enrichment (6-mer frequency, TF over GST control) | 1.15 fold enrichment (6-mer frequency, TF over GST control) | 1.07 fold enrichment (6-mer frequency, TF over GST control) | 1.18 fold enrichment (6-mer frequency, TF over GST control) | 1.13 fold enrichment (6-mer frequency, TF over GST control) | 1.18 fold enrichment (6-mer frequency, TF over GST control) | –
TCATGG | 1.07 fold enrichment (6-mer frequency, TF over GST control) | 1.05 fold enrichment (6-mer frequency, TF over GST control) | 1.1 fold enrichment (6-mer frequency, TF over GST control) | 1.07 fold enrichment (6-mer frequency, TF over GST control) | 1.11 fold enrichment (6-mer frequency, TF over GST control) | 1.11 fold enrichment (6-mer frequency, TF over GST control) | 1.1 fold enrichment (6-mer frequency, TF over GST control) | –
ATCGCA | 1.06 fold enrichment (6-mer frequency, TF over GST control) | 1 fold enrichment (6-mer frequency, TF over GST control) | 1.03 fold enrichment (6-mer frequency, TF over GST control) | – | 1.03 fold enrichment (6-mer frequency, TF over GST control) | – | 1.02 fold enrichment (6-mer frequency, TF over GST control) | –
TAGTCT | 1.17 fold enrichment (6-mer frequency, TF over GST control) | 1.04 fold enrichment (6-mer frequency, TF over GST control) | – | 1.04 fold enrichment (6-mer frequency, TF over GST control) | 1.12 fold enrichment (6-mer frequency, TF over GST control) | 1.02 fold enrichment (6-mer frequency, TF over GST control) | 1.09 fold enrichment (6-mer frequency, TF over GST control) | –
CTATAG | 1.03 fold enrichment (6-mer frequency, TF over GST control) | 1.05 fold enrichment (6-mer frequency, TF over GST control) | – | 1.05 fold enrichment (6-mer frequency, TF over GST control) | 1.09 fold enrichment (6-mer frequency, TF over GST control) | 1.04 fold enrichment (6-mer frequency, TF over GST control) | 1 fold enrichment (6-mer frequency, TF over GST control) | –
TAAGGT | 1.06 fold enrichment (6-mer frequency, TF over GST control) | – | 1.04 fold enrichment (6-mer frequency, TF over GST control) | 1.05 fold enrichment (6-mer frequency, TF over GST control) | 1.11 fold enrichment (6-mer frequency, TF over GST control) | 1.08 fold enrichment (6-mer frequency, TF over GST control) | 1.06 fold enrichment (6-mer frequency, TF over GST control) | 1.15 fold enrichment (6-mer frequency, TF over GST control)
CGGTAT | 1.02 fold enrichment (6-mer frequency, TF over GST control) | – | – | 1.1 fold enrichment (6-mer frequency, TF over GST control) | 1.05 fold enrichment (6-mer frequency, TF over GST control) | 1.06 fold enrichment (6-mer frequency, TF over GST control) | 1.01 fold enrichment (6-mer frequency, TF over GST control) | 1.32 fold enrichment (6-mer frequency, TF over GST control)
AAGGTT | 1.01 fold enrichment (6-mer frequency, TF over GST control) | – | 1.15 fold enrichment (6-mer frequency, TF over GST control) | 1.1 fold enrichment (6-mer frequency, TF over GST control) | 1.07 fold enrichment (6-mer frequency, TF over GST control) | 1 fold enrichment (6-mer frequency, TF over GST control) | 1.08 fold enrichment (6-mer frequency, TF over GST control) | 1.02 fold enrichment (6-mer frequency, TF over GST control)
GGCTTG | 1.01 fold enrichment (6-mer frequency, TF over GST control) | – | 1.14 fold enrichment (6-mer frequency, TF over GST control) | – | – | – | 1.06 fold enrichment (6-mer frequency, TF over GST control) | –
CGACGT | 1.17 fold enrichment (6-mer frequency, TF over GST control) | – | 1.2 fold enrichment (6-mer frequency, TF over GST control) | 1.11 fold enrichment (6-mer frequency, TF over GST control) | 1.09 fold enrichment (6-mer frequency, TF over GST control) | 1.08 fold enrichment (6-mer frequency, TF over GST control) | 1.05 fold enrichment (6-mer frequency, TF over GST control) | 1.02 fold enrichment (6-mer frequency, TF over GST control)
CAACAA | 1.05 fold enrichment (6-mer frequency, TF over GST control) | – | 1.02 fold enrichment (6-mer frequency, TF over GST control) | 1.03 fold enrichment (6-mer frequency, TF over GST control) | 1.08 fold enrichment (6-mer frequency, TF over GST control) | 1.01 fold enrichment (6-mer frequency, TF over GST control) | 1.08 fold enrichment (6-mer frequency, TF over GST control) | –
GTCTAA | 1.12 fold enrichment (6-mer frequency, TF over GST control) | – | 1.05 fold enrichment (6-mer frequency, TF over GST control) | 1.03 fold enrichment (6-mer frequency, TF over GST control) | – | – | 1.04 fold enrichment (6-mer frequency, TF over GST control) | –
CCTAGA | 1.05 fold enrichment (6-mer frequency, TF over GST control) | – | – | – | – | – | 1.05 fold enrichment (6-mer frequency, TF over GST control) | 1.01 fold enrichment (6-mer frequency, TF over GST control)
AGTTAA | 1.1 fold enrichment (6-mer frequency, TF over GST control) | – | 1.01 fold enrichment (6-mer frequency, TF over GST control) | 1.03 fold enrichment (6-mer frequency, TF over GST control) | 1.13 fold enrichment (6-mer frequency, TF over GST control) | 1.11 fold enrichment (6-mer frequency, TF over GST control) | 1.06 fold enrichment (6-mer frequency, TF over GST control) | 1.01 fold enrichment (6-mer frequency, TF over GST control)
